GALK inh = inhibitors of human galactokinase; AID 1868; actives 0.007% (n = 270,000); Purified GALK, Kinase-Glo residual ATP luminescence; Potency, µM (titrated, usually from 57.5 µM), for the others: top-dose activity change, negative = inhibition, actives largely listed as inhibitors; P51570; further: potency means the concentration at half of the fitted maximal effect
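GALK at 5 nM final was combined with compound, 35 uM ATP and 100 uM galactose in HEPES pH8.0 with MgCl2 and DTT. The reaction ran one hour at room temperature before luminescent ATP detection.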
TrxR1 inh = blocks rat thioredoxin reductase 1; AID 588453; recombinant rTrxR1, NADPH fluorescence consumption, selenite substrate; actives 1% (n = 390,000); O89049; Potency, µM (series often up to 114 µM), for the others: at the highest dose activity change, negative = inhibition, most hits filed as inhibitors; further: potency means the concentration at half of the fitted maximal effect; nearly all actives have a fitted effect of over 65% in size
Target sequence (O89049 whole entry, looked up): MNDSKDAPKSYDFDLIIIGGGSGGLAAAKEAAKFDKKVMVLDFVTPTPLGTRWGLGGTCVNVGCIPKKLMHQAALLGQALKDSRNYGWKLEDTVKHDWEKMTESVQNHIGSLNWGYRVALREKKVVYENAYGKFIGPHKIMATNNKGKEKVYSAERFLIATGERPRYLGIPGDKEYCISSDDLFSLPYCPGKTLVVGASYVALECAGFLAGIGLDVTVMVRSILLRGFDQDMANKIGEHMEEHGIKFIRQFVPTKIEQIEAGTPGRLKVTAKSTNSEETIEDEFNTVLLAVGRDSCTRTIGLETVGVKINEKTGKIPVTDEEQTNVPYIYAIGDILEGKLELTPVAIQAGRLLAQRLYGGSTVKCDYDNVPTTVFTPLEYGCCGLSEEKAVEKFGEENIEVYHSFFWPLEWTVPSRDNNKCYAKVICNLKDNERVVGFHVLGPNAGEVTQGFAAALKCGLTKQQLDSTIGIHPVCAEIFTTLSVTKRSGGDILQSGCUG
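Rat TrxR1 (90 nM in the dispensed reagent) was pre-reduced with 400 uM NADPH for 5 min at room temperature, then incubated with compound for 15 min. After 400 uM selenite was added, NADPH fluorescence (Ex 340/Em 450 nm) was followed for 8 min.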
FBPA coupling cs = inhibits coupling enzyme system, counter-screen for aldolase hits. coupling enzyme system counterscreen, AmpLite Red fluorescence. activity change, negative = inhibition, % at 58.2 µM, hits read low. actives 0.67% (n = 290,000); in the data active means activity change below about -30%
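Final compound at 57.5 uM, incubated 10 min at RT with coupling enzyme reagent (glyceraldehyde-3-phosphate), then 20 min with substrate and AmpLite Red detection. Fluorescence read at 525/598 nm; tests interference with the coupling assay, not aldolase inhibition.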
Giardia killer = Giardia lamblia killing | activity change, % at 7.66 µM, hits read low | actives 0.15% (n = 340,000) | Giardia lamblia trophozoite viability; in the data active means activity change below about -80%; inconclusive means between about -30% and that limit;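 further: parasites exposed to compound for two days anaerobically before the ATP read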
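Trophozoite viability was measured as ATP-dependent luminescence, read 15-30 min after reagent addition. Before that, parasites at 100 cells/well were exposed to compounds for 48 h, anaerobically, at 37 deg C.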
PI4K2A block = inhibitors of human PI4K2A | purified PI4K2A, ADP-Glo luminescence, 1 h; active compounds read low | activity change, negative = inhibition, % at 76.9 µM | actives 0.13% (n = 420,000) | AID 1346378; in the data active means activity change below about -50%; inconclusive means mostly about -30% to -49%;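 further: -100% = wells without enzyme as full effect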
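Compounds are screened against recombinant PI4K2A using PI as substrate and ATP, the latter dispensed at 300 microM. Reactions run one hour at ambient temperature before ADP-Glo detection; full inhibition defined by wells lacking enzyme.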
TrxR1 substrate = rat thioredoxin reductase 1 substrate activity; actives 0.01% (n = 390,000); purified TrxR1 substrate turnover, NADPH consumption readout; Potency, µM (series often up to 114 µM), inactives show at the top dose activity change, negative = substrate turnover; further: potency means the concentration at half of the fitted maximal effect; nearly all actives have a fitted effect of over 50% in size
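Rat TrxR1, dispensed at 90 nM, was prereduced with 400 uM NADPH (final) for 5 min at ~22 deg C, then incubated with compound 15 min before 400 uM selenite. A first-read NADPH fluorescence drop versus no-compound background flagged substrates.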
* marks the source's active call; other numbers are inactive results; ? = inconclusive; . = no result given; [ ] = another dose, or the depositor's remark. Compounds with a hit are over-represented: about 1.5% of the library has one in this group of screens. Unless noted, the call rests on the fitted dose curve; in most records, active means well fitted curve in the direction sought with a large enough effect; inconclusive means small, poorly fitted or top-dose-only effect, or another doubt; inactive means no such curve, though single readings can be large; an effect the other way counts as inactive or inconclusive. Unless noted, on the % scale 0 is the no-effect control and ±100 the full control effect.

SMILES	GALK inh	TrxR1 inh	FBPA coupling cs	Giardia killer	PI4K2A block	TrxR1 substrate
CCn1c(SCC(=O)NCc2ccco2)nnc1-c1cccs1	0.2%	14.1µM*	-11.0	3.6	-3.0	2.9%
COc1ccc(NC(=O)c2cnc3cc(C)ccn3c2=O)c(OC)c1	.	1.1%	.	.	0.6	1.1%
CC(C)CNC(=O)C1Nc2ccccc2C2C=CCC12 (centres undefined)	.	10µM*	.	0.9	-6.5	9.2%[57.1 µM]
Cc1ccc(C(=O)c2cn(Cc3cccc(Cl)c3)c3nc(C)ccc3c2=O)cc1	.	4.4%	.	.	-9.8	-10.5%
COc1ccc2c(CCN3C(=O)c4ccccc4C3=O)c(-c3c(CCN4C(=O)c5ccccc5C4=O)c4ccccc4n3C(=O)OC(C)(C)C)[nH]c2c1	.	.	.	.	-5.8	.
Cc1cc(C)n(CC(=O)NC2C(=O)N3C(C(=O)O)=C(CSc4nnc(C)s4)CSC23)n1 (centres undefined)	0.4%	-23.6%	1.3	-27.9	-7.4	11.4%
CCOc1ccccc1NC(=O)c1nc(S(=O)(=O)Cc2ccccc2)ncc1Cl	-1.2%	7.94µM*	.	19.9	6.5	-3.6%
CO[C@H]1/C=C\O[C@@]2(C)Oc3c(C)c(O)c4c(O)c(c(C=NN5CCN(C6CCCC6)CC5)c(O)c4c3C2=O)NC(=O)C(C)=CC=C[C@H](C)[C@H](O)[C@@H](C)[C@@H](O)[C@@H](C)[C@H](OC(C)=O)[C@H]1C	.	-16.6%	.	.	.	-19.1%
O=C(Nc1ccc(N2CCN(C(=O)c3ccccc3)CC2)cc1)c1ccc([N+](=O)[O-])o1	0.8%	-28.2%	-9.9	-99.9*	-2.6	-12.5%
O=C(Nc1cccc(O)c1)C(=O)Nc1ccccn1	7.5%	19.1%	1.8	?	-64.2*	11.9%
CN(C)c1cccc2c1C(=O)c1ccccc1C2=O	0.1%	-12.0%	-29.1	-10.7	-13.4	-13.7%
CC(Nc1cc(N2CCN(S(=O)(=O)N(C)C)CC2)ccc1[N+](=O)[O-])c1ccccc1 (centres undefined)	-1.3%	21.7%	-34.0*	-20.8	0.6	2.1%
O=C(N[C@@H](Cc1ccccc1)C(=O)CCl)OCc1ccccc1	.	21.2µM*	.	9.9	22.7	8.7%[57.1 µM]
CC(C)c1ccc(C2C3=C(CC(C)(C)CC3=O)NC3=C2C(=O)c2ccccc23)cc1 (centres undefined)	1.2%	?	-0.2	0.2	9.7	3.8%[57.1 µM]
COn1c(C)c(C)c2c3nonc3ccc21	3.1%	-12.5%[57.1 µM]	-39.2*	0.4	-0.4	-5.1%[57.1 µM]
Cc1ccc(S(=O)c2snnc2C)cc1 (centres undefined)	-1.1%	18.0%	1.2	6.8	3.0	5.2%
Cc1cc(C)c(S(=O)(=O)/N=C2/C=C(SCC(=O)O)C(=O)c3ccccc32)cc1C	-0.4%	?	-45.7*	-10.5	-53.0*	-5.6%
Cc1cccc(-c2nnc(SCCC(=O)O)o2)c1	.	9.8%	.	.	-59.7*	9.3%[11.4 µM]
Cc1ccccc1-c1n[nH]c(=S)n1/N=C/C=C/c1ccco1	1.9%	3.98µM*	1.6	-29.3	-21.7	-6.4%
CCOC(=O)c1sc2nccc(OC)c2c1N=CNOC	-1.4%	6.5%[57.1 µM]	-1.2	-7.8	-59.3*	6.3%[57.1 µM]
Cc1cc(C)c2nc(NC(=O)c3ccc([N+](=O)[O-])o3)sc2c1	3.3%	11.3%[57.1 µM]	1.9	-90.4*	2.0	3.0%[57.1 µM]
CC(C)Cn1c2c(c(O)c(C(=O)Nc3ncccc3O)c1=O)CCCC2	-0.3%	-6.7%	-37.0*	-5.4	5.9	-6.7%
CN1CCC2(CC1)N=C(c1ccc(F)cc1)C(=S)N2C(=O)c1ccccc1	-0.9%	5.01µM*	0.7	1.3	-25.8	0.5%
CCCN1CNc2c(c(=O)[nH]c(=S)n2CCc2ccc(Cl)cc2)C1	.	9.1%	.	-6.5	.	-0.8%
O=C(CSc1nnc2[nH]c(=O)cc(-c3ccccc3)n12)Nc1cc(C(F)(F)F)ccc1Cl	.	12.8%[57.1 µM]	.	.	-2.4	17.7%[57.1 µM]
